# Experimental data reported in PubChem BioAssay (NCATS).
# Inconclusive results are not listed. The source made the active and inactive calls. The call rests on the fitted dose curve; in most records, active means well fitted curve in the direction sought with a large enough effect; inconclusive means small, poorly fitted or top-dose-only effect, or another doubt; inactive means no such curve, though single readings can be large; an effect the other way counts as inactive or inconclusive.
# Test: Quantitative highthroughput screen to assess conditional lethalithy of NOMO1 cells grown in RPMI1640 with untreated serum (RPMI+s) (AID 1963876); further: nearly all actives have a fitted effect of over 35% in size; further: potency means the concentration at half of the fitted maximal effect;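 on viability: 100% = DMSO wells and 0% = empty wells without cells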
# Conditions: NOMO1 AML cells in RPMI+serum, CellTiter-Glo viability, 48 h; series mostly up to 45.8 µM; viability: at the top concentration
# Method in brief: (§1)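 Each medium arm—HPLM with 10% dialyzed FBS, or RPMI1640 with 5 mM glucose and 10% untreated or dialyzed FBS—was screened against an 11-point, 3-fold compound titration for 48 h at 37 °C, with CellTiter-Glo luminescence as endpoint.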
SMILES,Potency,viability
C=C(C)[C@H]1Cc2c(ccc3c2O[C@@H]2COc4cc(OC)c(OC)cc4[C@@H]2C3=O)O1,5.26 µM (active),–
Cc1[nH]nc2ccc(-c3cncc(OC[C@@H](N)Cc4c[nH]c5ccccc45)c3)cc12,1.18 µM (active),–
N[C@@H](Cc1ccc(N(CCCl)CCCl)cc1)C(=O)O,10.5 µM (active),–
CC(C)(C)c1cc(C=C(C#N)C#N)cc(Br)c1O,–,88.9% (inactive)
CCOc1ccccc1-n1c(C(C)N2CCN(C(=O)COc3ccc(Cl)cc3)CC2)nc2ccccc2c1=O (stereo unspecified),1.32 µM (active),–
CN1C(=O)COc2c(C(=O)NC3CN4CCC3CC4)cc(Cl)cc21 (stereo unspecified),–,98.2% (inactive)
CC(NC(C)(C)C)C(=O)c1cccc(Cl)c1 (stereo unspecified),–,92.5% (inactive)
CC[C@@H](C(N)=O)N1CCCC1=O,–,96.3% (inactive)
CCNC(=O)C[C@@H]1N=C(c2ccc(Cl)cc2)c2cc(OC)ccc2-n2c(C)nnc21,9.35 µM (active),–
CN1CCN(c2ccc([N+](=O)[O-])c3no[n+]([O-])c23)CC1,–,80.2% (inactive)
CC(C)c1cccc(C(C)C)c1O,–,94.5% (inactive)
COc1ccc(C(=O)c2c(C)n(CCN3CCOCC3)c3ccccc23)cc1,–,99.8% (inactive)

# Test: Quantitative highthroughput screen to assess conditional lethalithy of NOMO1 cells grown in RPMI1640 with dialyzed fetal bovine serum (RPMI+ds) (AID 1963877); further: nearly all actives have a fitted effect of over 30% in size; further: potency means the concentration at half of the fitted maximal effect;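 on viability: 100% = DMSO control wells and 0% = empty wells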
# Conditions: NOMO1 in RPMI+dialyzed FBS viability, ATP luminescence, 48 h; series mostly up to 45.8 µM; viability: at the top concentration
# Method in brief: as §1
SMILES,Potency,viability
Cc1[nH]nc2ccc(-c3cncc(OC[C@@H](N)Cc4c[nH]c5ccccc45)c3)cc12,0.743 µM (active),–
CC(C)(C)c1cc(C=C(C#N)C#N)cc(Br)c1O,–,92.5% (inactive)
O=P1(NCCCl)OCCCN1CCCl (stereo unspecified),–,89.4% (inactive)
CCOc1ccccc1-n1c(C(C)N2CCN(C(=O)COc3ccc(Cl)cc3)CC2)nc2ccccc2c1=O (stereo unspecified),2.63 µM (active),–
CC(NC(C)(C)C)C(=O)c1cccc(Cl)c1 (stereo unspecified),–,90.2% (inactive)
NCC1(CC(=O)O)CCCCC1,–,90.5% (inactive)
CCNC(=O)C[C@@H]1N=C(c2ccc(Cl)cc2)c2cc(OC)ccc2-n2c(C)nnc21,9.35 µM (active),–
Cc1ncc(OC[C@@]2(c3cccc(F)c3)C[C@H]2C(=O)Nc2ccc(F)cn2)c(C)n1,–,109% (inactive)
CN1CCN(c2ccc([N+](=O)[O-])c3no[n+]([O-])c23)CC1,–,80.1% (inactive)
CC(C)c1cccc(C(C)C)c1O,–,88.8% (inactive)
COC(=O)[C@@H](N)CCCN=C(N)N[N+](=O)[O-],–,110% (inactive)
CN[C@@H]1Cc2cccc3[nH]c(=O)n(c23)C1,–,97.8% (inactive)
O=C(N[C@H]1CN2CCC1CC2)c1ccc(Cl)cc1,–,107% (inactive)

# Test: Quantitative highthroughput screen to assess conditional lethalithy of NOMO1 cells grown in Human Plasma-Like Medium with dialyzed fetal bovine serum (HPLM+ds) (AID 1963878); further: nearly all actives have a fitted effect of over 35% in size; further: potency means the concentration at half of the fitted maximal effect;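 on viability: 100% = DMSO wells and 0% = empty wells on each plate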
# Conditions: NOMO1 AML cells in HPLM+ds, CellTiter-Glo viability, 48 h; series mostly up to 45.8 µM; viability: at the top concentration
# Method in brief: as §1
SMILES,viability,Potency
CC[C@@H](C(N)=O)N1CCCC1=O,94.2% (inactive),–
CCNC(=O)C[C@@H]1N=C(c2ccc(Cl)cc2)c2cc(OC)ccc2-n2c(C)nnc21,–,5.9 µM (active)
Cc1ncc(OC[C@@]2(c3cccc(F)c3)C[C@H]2C(=O)Nc2ccc(F)cn2)c(C)n1,98% (inactive),–
CC(C)c1cccc(C(C)C)c1O,97.9% (inactive),–
COC(=O)[C@@H](N)CCCN=C(N)N[N+](=O)[O-],102% (inactive),–
CN[C@@H]1Cc2cccc3[nH]c(=O)n(c23)C1,93.2% (inactive),–

# Test: Quantitative highthroughput screen to assess conditional lethalithy of P12 Ichikawa cells grown in Human Plasma-Like Medium with dialyzed fetal bovine serum (HPLM+ds) (AID 1963879); further: nearly all actives have a fitted effect of over 35% in size; further: potency means the concentration at half of the fitted maximal effect
# Conditions: ATP luminescence, 48 h; Potency: viability; series mostly up to 45.8 µM; viability: at the top concentration
# Method in brief: as §1
SMILES,Potency,viability
C=C(C)[C@H]1Cc2c(ccc3c2O[C@@H]2COc4cc(OC)c(OC)cc4[C@@H]2C3=O)O1,3.72 µM (active),–
NCC1(CC(=O)O)CCCCC1,–,99.8% (inactive)
CN1CCN(c2ccc([N+](=O)[O-])c3no[n+]([O-])c23)CC1,–,90.8% (inactive)

# Test: Quantitative highthroughput screen to assess conditional lethalithy of P12 Ichikawa cells grown in RPMI1640 with dialyzed fetal bovine serum (RPMI+ds) (AID 1963880);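 further: 100% = DMSO wells and 0% = empty wells on each plate; nearly all actives have a fitted effect of over 35% in size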
# Conditions: ATP luminescence, 48 h; Potency: P12-Ichikawa viability; series mostly up to 45.8 µM; viability: at the top concentration
# Method in brief: as §1
row,SMILES,viability
1,O=P1(NCCCl)OCCCN1CCCl (stereo unspecified),95.6% (inactive)
2,CC[C@@H](C(N)=O)N1CCCC1=O,95.5% (inactive)
3,COC(=O)[C@@H](N)CCCN=C(N)N[N+](=O)[O-],99.6% (inactive)
4,CN[C@@H]1Cc2cccc3[nH]c(=O)n(c23)C1,96.7% (inactive)
5,O=C(N[C@H]1CN2CCC1CC2)c1ccc(Cl)cc1,87.2% (inactive)
6,COc1ccc(C(=O)c2c(C)n(CCN3CCOCC3)c3ccccc23)cc1,111% (inactive)

# Test: Quantitative highthroughput screen to assess conditional lethalithy of P12 Ichikawa cells grown in RPMI1640 with untreated serum (RPMI+s) (AID 1963881); further: nearly all actives have a fitted effect of over 35% in size; further: potency means the concentration at half of the fitted maximal effect;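 on viability: 100% = DMSO wells and 0% = empty wells without cells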
# Conditions: ATP luminescence, 48 h; Potency: viability; series mostly up to 45.8 µM; viability: at the top concentration
# Method in brief: as §1
SMILES,Potency,viability
C=C(C)[C@H]1Cc2c(ccc3c2O[C@@H]2COc4cc(OC)c(OC)cc4[C@@H]2C3=O)O1,2.09 µM (active),–
N[C@@H](Cc1ccc(N(CCCl)CCCl)cc1)C(=O)O,4.69 µM (active),–
CC(C)(C)c1cc(C=C(C#N)C#N)cc(Br)c1O,–,87% (inactive)
O=P1(NCCCl)OCCCN1CCCl (stereo unspecified),–,78.6% (inactive)
CN1C(=O)COc2c(C(=O)NC3CN4CCC3CC4)cc(Cl)cc21 (stereo unspecified),–,130% (inactive)
NCC1(CC(=O)O)CCCCC1,–,117% (inactive)
CN1CCN(c2ccc([N+](=O)[O-])c3no[n+]([O-])c23)CC1,–,102% (inactive)
CC(C)c1cccc(C(C)C)c1O,–,108% (inactive)
COC(=O)[C@@H](N)CCCN=C(N)N[N+](=O)[O-],–,106% (inactive)
CN[C@@H]1Cc2cccc3[nH]c(=O)n(c23)C1,–,95.6% (inactive)
COc1ccc(C(=O)c2c(C)n(CCN3CCOCC3)c3ccccc23)cc1,–,97.2% (inactive)

# Test: Quantitative highthroughput screen to assess conditional lethalithy of SEM cells grown in Human Plasma-Like Medium with dialyzed fetal bovine serum (HPLM+ds) (AID 1963882); further: nearly all actives have a fitted effect of over 35% in size; further: potency means the concentration at half of the fitted maximal effect
# Conditions: SEM B-ALL cells in HPLM+ds, CellTiter-Glo viability, 48 h; series mostly up to 45.8 µM; viability: at the top concentration
# Method in brief: as §1
SMILES,Potency,viability
C=C(C)[C@H]1Cc2c(ccc3c2O[C@@H]2COc4cc(OC)c(OC)cc4[C@@H]2C3=O)O1,5.26 µM (active),–
Cc1[nH]nc2ccc(-c3cncc(OC[C@@H](N)Cc4c[nH]c5ccccc45)c3)cc12,0.187 µM (active),–
O=P1(NCCCl)OCCCN1CCCl (stereo unspecified),18.7 µM (active),–
CN1C(=O)COc2c(C(=O)NC3CN4CCC3CC4)cc(Cl)cc21 (stereo unspecified),–,103% (inactive)
NCC1(CC(=O)O)CCCCC1,–,103% (inactive)
Cc1ncc(OC[C@@]2(c3cccc(F)c3)C[C@H]2C(=O)Nc2ccc(F)cn2)c(C)n1,–,82.7% (inactive)
CC(C)c1cccc(C(C)C)c1O,–,98.5% (inactive)
COC(=O)[C@@H](N)CCCN=C(N)N[N+](=O)[O-],–,101% (inactive)
CN[C@@H]1Cc2cccc3[nH]c(=O)n(c23)C1,–,96.8% (inactive)
O=C(N[C@H]1CN2CCC1CC2)c1ccc(Cl)cc1,–,84.4% (inactive)
